In the library only some 8.3% were active in any assay of this set; here they are far more common.
Gal4-VP16 FLuc: VP16 counterscreen qHTS for inhibitors of ROR gamma transcriptional activity | Potency, µM (doses to about 53.6 µM), without a hit: at the highest dose activity, negative = inhibition, usual class: inhibitors | Drosophila S2 Gal4-VP16 UAS-luciferase, luminescence, 20 h | 310,000 compounds, 3.5% hits;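 also: Gal4-VP16 expression switched on by copper sulfate through the metallothionein promoter; potency is read from the fitted curve at half-maximal effect; % is scaled to controls: 0 for no effect and ±100 for the full control effect; nearly all actives have a fitted effect of over 50% in size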
MCF10A rerep: A quantitative high throughput screen for small molecules that induce DNA re-replication in MCF 10a normal breast cells; MCF 10A DNA re-replication, Hoechst nuclear intensity, 48 h; 350,000 compounds, 2.9% hits; AID 624296, 2012; Potency, µM (doses to about 46.1 µM), without a hit: at the highest dose activity, positive = re-replication, usual class: activators; also: potency is read from the fitted curve at half-maximal effect; % of control where 0% means no effect; nearly all actives have a fitted effect of over 50% in size
RORgamma inh: qHTS for inhibitors of ROR gamma transcriptional activity | Drosophila S2 Gal4-RORgamma UAS-luciferase reporter, 20 h | Potency, µM (highest dose often 53.6 µM), without a hit: at the highest dose activity change, negative = inhibition, most hits filed as inhibitors | 310,000 compounds, 5.4% hits | AID 2551, 2010; also: potency is read from the fitted curve at half-maximal effect; % is scaled to controls: 0 for no effect and ±100 for the full control effect; nearly all actives have a fitted effect of over 60% in size
Target sequence (P51450 whole entry, looked up, the tested form may be a part): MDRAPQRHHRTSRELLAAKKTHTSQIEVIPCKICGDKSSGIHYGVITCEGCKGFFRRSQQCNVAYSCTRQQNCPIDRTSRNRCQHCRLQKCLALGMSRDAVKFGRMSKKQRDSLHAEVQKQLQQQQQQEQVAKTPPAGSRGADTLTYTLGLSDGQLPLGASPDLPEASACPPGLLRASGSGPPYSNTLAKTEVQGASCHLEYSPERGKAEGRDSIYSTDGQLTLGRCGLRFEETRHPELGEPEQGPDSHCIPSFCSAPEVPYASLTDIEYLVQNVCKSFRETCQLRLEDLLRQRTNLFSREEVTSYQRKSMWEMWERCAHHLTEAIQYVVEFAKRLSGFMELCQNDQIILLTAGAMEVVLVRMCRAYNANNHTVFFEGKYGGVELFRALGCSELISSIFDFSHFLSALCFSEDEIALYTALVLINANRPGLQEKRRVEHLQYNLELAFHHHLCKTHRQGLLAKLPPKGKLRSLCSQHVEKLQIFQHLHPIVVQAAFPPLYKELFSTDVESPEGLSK
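Using a luciferase readout, inhibitors were identified by reduced reporter activity in Drosophila cells coexpressing a copper-inducible Gal4–ROR gamma fusion and UAS-driven Photinus luciferase, incubated 20 hr after 700 uM copper sulfate.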
BCR signal inh: qHTS Assay to Find Inhibitors of Chronic Active B-Cell Receptor Signaling; ABC-DLBCL IkBa-CBG/CBR reporter, luminescence ratio, 4 h; Potency, µM (highest dose often 46.1 µM), for inactives: at the top dose activity change, negative = inhibition, most hits filed as inhibitors; 340,000 compounds, 0.05% hits; AID 493014, 2011; active = well fitted inhibition curve with a large enough effect in the signal ratio, with a control signal flat, not every such curve was filed as active; inconclusive = small, poorly fitted or top-dose-only effect, or effect the other way, or a change in a side signal; the % refers to the signal ratio;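 also: potency is read from the fitted curve at half-maximal effect; plate controls were basal doxycycline-induced cells for no effect and cells given 10 µM MG132 for full effect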
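Cell line TMD8 (human ABC DLBCL), stably expressing tet-inducible CBG68-IkBa fusion and CBR; IMDM/0.5% FBS; cpd up to 46 uM; dox induction, 4 h, 37C/5% CO2; dual luminescence; green/red ratio; MG132 control.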
Giardia killer: Small Molecules that selectively kill Giardia lamblia: qHTS | Giardia lamblia trophozoite viability | activity change, % at 7.66 µM, hits read low | 340,000 compounds, 0.15% hits; in the data active = activity change below about -80%; inconclusive = between about -30% and that limit;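 also: parasites exposed to compound for two days anaerobically before the ATP read; % is scaled to controls: 0 for no effect and ±100 for the full control effect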
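Anaerobic 48 hrs incubation at 37 deg C of 100 trophozoites/well with test compounds; ATPLite 1-Step luminescence, 15-30 min RT, reports cellular ATP as viability.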
SW480 rerep: A quantitative high throughput screen for small molecules that induce DNA re-replication in SW480 colon adenocarcinoma cells | Potency, µM (top dose mostly 46.1 µM), for inactives: top-dose re-replication activation, most hits filed as activators | AID 624297, 2012 | SW480 DNA re-replication, Hoechst DNA content imaging, 48 h | 340,000 compounds, 1.8% hits; also: potency is read from the fitted curve at half-maximal effect; % of control where 0% means no effect; nearly all actives have a fitted effect of over 55% in size
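Cells (250 per well) received 23 nL compound or DMSO by pin tool and were kept 48 hr at 37 C, 5% CO2. Nuclei were then stained with Hoechst for 40 min and scanned for DNA content.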
* = called active by the depositor; ? = inconclusive; . = not tested or not shown; [ ] = remark or other dose. Unless noted, calls follow the shape of the dose curve; as a rule, active = well fitted curve in the direction sought with a large enough effect; inconclusive = small, poorly fitted or top-dose-only effect, or another doubt; inactive = no such curve, though single readings can be large; an effect the other way counts as inactive or inconclusive.

SMILES	Gal4-VP16 FLuc	MCF10A rerep	RORgamma inh	BCR signal inh	Giardia killer	SW480 rerep
FC(F)(F)c1cccc(Sc2nc(-c3ccccc3)nnc2C(F)(F)F)c1	?	7.3µM*	3.5µM*	-5%	5	?
CCc1c(C)sc(NC(=O)c2cccs2)c1C(=O)OC(C)C	4%	10µM*	9%	3%	-2	9%
Cc1ccc(N=C2C(=O)Nc3ccccc32)c(C)c1	0%	6%	2%	-3%	-8	-6%
Cc1ccccc1C(=O)Nc1nnc(-c2cccnc2)o1	5µM*	10%	3.2µM*	?	1	5%
O=C(NN=C1C2CC3CC(C2)CC1C3)c1ccccc1O	-28%	18%	13µM*	?	20	21µM*
CCc1cc(C(=O)N2CCN(S(=O)(=O)c3ccc(Cl)cc3)CC2)sc1C	.	0%	.	6%	-4	10%
O=C(Nc1ncc([N+](=O)[O-])s1)c1ccccc1Br	?	0%	?	?	-93*	-9%
COc1ccc(/C=C/C(=O)NC(=S)N2CCN(c3ccccc3OC)CC2)cc1	-1%	13%	2%	2%	10	10%
CC(=O)Nc1ccc(NC(=O)c2c(-c3ccccc3Cl)noc2C)cc1	2%	2%	8%	-7%	5	-1%
CN(C)/C=N/C(=S)Nc1ccccc1	16%[10 µM]	5%	16µM*	-2%	5	-1%
Cc1ccc(S(=O)(=O)CC(=O)Nc2nc3ccc(S(N)(=O)=O)cc3s2)cc1	4%	5%	9%	-14%	-10	?
CCC(C(=O)NCCC1=CCCCC1)n1nc(C)c2c(C)n(-c3ccccc3)nc2c1=O (stereo not drawn)	-9%	4%	4.5µM*	6%	5	1%
O=C(CSc1nc2ccc(Nc3nc(N4CCOCC4)nc(N4CCOCC4)n3)cc2s1)N1CCOCC1	-19%	?	-7%	?	-7	-7%
CCN(CC)CC#CC(OC)(c1ccccc1)c1ccccc1	0%	19%	-6%	2%	11	5%
Cc1ccn2cc(C(=O)Nc3ccc4c(c3)OCCO4)nc2c1	4.5µM*	0%	1.3µM*	?	-22	?
O=C(c1ccc(Cn2cc(Cl)cn2)cc1)N1CCN(c2ccccc2)CC1	23%	-181%[0.0737 µM]	40%	.	-9	2%
CC(C)(C)NCC(O)COc1ccccc1C(C)(C)C (stereo not drawn)	2%	3%	-4%	?	-12	?
COc1cc(NC(=S)N2c3ccccc3CC2C)cc(OC)c1 (stereo not drawn)	18µM*	13%	8.9µM*	-13%	-10	-1%
CCCCNC(=S)N/N=C/c1sccc1C	-30%	16%	1.1µM*	?	16	0%
CC(=O)NCc1ccc(C(=O)CCl)cc1	?	?	?	?	-13	?
Cc1cc(Cl)cc(Cl)c1OCC(=O)NCc1ccco1	?	?	?	?	8	-13%
CCN(CC)CCCN(Cc1cc2cc(OC)ccc2[nH]c1=O)C(=O)Nc1ccccc1	3%	-2%	1%	-20%	14	-1%
Cc1ccc(C2(COC(=O)C(C)C)CO2)c(OC(=O)C(C)C)c1 (stereo not drawn)	8.9µM*	2%	-7%	?	13	1%
CC#CC[N+](C)(C)CCCCCCCCCC	-13%	0%	7%	?	-5	21%
COc1ccccc1OCCNC(=O)c1c(-c2ccccc2Cl)noc1C	-1%	14%	-12%	4%	24	-7%
SMILES	Gal4-VP16 FLuc	MCF10A rerep	RORgamma inh	BCR signal inh	Giardia killer	SW480 rerep
COc1ccc(C(=O)Nc2nc3ccccc3s2)cc1OC	?	-7%	14%	-19%	-11	-10%
CC(=NNC(=O)c1ccncc1)c1ccccc1O	.	18µM*	.	.	-3	0.58µM*
Cn1cc(CN2CCC(Oc3ccc(C(=O)N4CCCC4)cc3)CC2)cn1	0%	0%	-9%	1%	-11	-5%
Cc1nc(NC(=S)Nc2ccccc2)sc1C	5µM*	-2%	0.89µM*	?	-13	-8%
CCC(=O)Nc1nc(C)c(-c2csc(Nc3cccc(O)c3)n2)s1	-30%	21µM*	?	?	6	?
CCOC(=O)/C(=C\c1ccccc1)C(=O)c1cc(C(C)=O)c(Nc2ccccc2)s1	?	20%	7.1µM*	-9%	2	11%
COc1ccc2c(c1)O[C@H](c1ccc3c(c1)OCO3)[C@@H](OC(=O)NCCc1ccc(OC)c(OC)c1)C2=O	-11%	.	3%	.	.	.
O=C(CNc1ccccc1F)Nc1cccc2ccccc12	26%	52%	-2%	?	-1	?
Cn1cccc1C(=O)NCCc1ccccc1	13µM*	4%	10µM*	?	-11	-20%
COc1ccc(/C=N/n2c(COc3ccccc3)n[nH]c2=S)cc1OC	-3%	15%	5µM*	?	-9	-2%
COc1ccc(C(=O)NNC2=C(C(=O)C(F)(F)F)CCC2)cc1	?	?	14µM*	?	4	?
CCOC(=O)N/N=C\c1sccc1C	?	-4%	25%	-16%	-10	2%
COc1cccc(-c2c(C(=O)N/N=C/c3ccncc3)nnn2-c2nonc2N)c1	11%	-41%	17%	4%	14	-2%
Cc1scc(C(=O)N/N=C/c2ccc([N+](=O)[O-])o2)c1C	7.1µM*	.	4µM*	?	.	.
CC1=NN(C(=O)c2nn(C)cc2Br)C(O)(C(F)(F)F)C1 (stereo not drawn)	11µM*	?	4µM*	?	-23	13µM*
Cc1cccc(NC(=O)c2ccc(N3CCCCC3)c([N+](=O)[O-])c2)n1	?	10µM*	?	?	14	-5%
O=c1ccc(S(=O)(=O)N2CCCC2)cn1Cc1ccc(Cl)cc1Cl	.	-5%	.	0%	-11	5%
CC(/C=C/c1cccc([N+](=O)[O-])c1)=N/NC(=O)c1cccnc1	5µM*	16%	3.2µM*	1%	-5	7%

Bioassay records as filed in PubChem.
